Experiment [1] can be described thus: Drug repurposing screens with cells derived from glioblastoma tumor samples (AID 1345199). Further: nearly all actives have a fitted effect of over 40% in size. Further: potency means the concentration at half of the fitted maximal effect. On activity, negative = cell killing: on the % scale 0 is the no-effect control and ±100 the full control effect. Particulars: GBM patient neurospheres viability, ATP luminescence, 48 h. In short, it runs like this:
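Four patient lines of CD133+ GBM neurospheres were screened at several concentrations; hits were retested in those lines plus three slower-growing GBM lines, using 48-hour treatment and ATP-based viability.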

Experiment [2] can be described thus: qHTS to identify inhibitors of the type 1 interferon - major histocompatibility complex class I in skeletal muscle: primary screen against the NCATS Mechanism Interrogation Plate v5.0 (MIPE) Libary (AID 1347411). Further: nearly all actives have a fitted effect of over 65% in size. Further: potency means the concentration at half of the fitted maximal effect. Particulars: iHSKM cells + IFN-b, HiBiT-tagged MHC-I luminescence, 24 h; series mostly up to 45.8 µM. In short, it runs like this:
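Immortalized human C25cl48 myoblasts with HiBit knocked into endogenous HLA-B*08:01 were stimulated with 4.0 ng/ml IFN-beta and exposed to compounds (11-point 1:3 titration, top 46 uM final) for 24 hrs at 37 C; HiBiT lytic luminescence measured.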
Background: Quantitative high-throughput screening tests each substance at several concentrations.

Experiment [3] can be described thus: P-glycoprotein substrates identified in KB-8-5-11 adenocarcinoma cell line, qHTS therapeutic library screen (AID 1346987). Further: potency means the concentration at half of the fitted maximal effect; nearly all actives have a fitted effect of over 65% in size. Particulars: KB-8-5-11 (P-gp overexpressing) viability, CellTiter-Glo, 72 h; series mostly up to 44.5 µM. In short, it runs like this:
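KB-8-5-11: colchicine-selected sub-line of KB-3-1 over-expressing P-gp; assay medium lacked colchicine. 72 h drug exposure at 37 degree C, CellTiter-Glo.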

In experiment [4] the test system is Zika virus NS2B-NS3 protease (unlinked complex). In words: Primary screen GU Rhodamine qHTS for Zika virus inhibitors: Unlinked NS2B-NS3 protease assay (AID 1347159). Further: nearly all actives have a fitted effect of over 60% in size. Further: potency means the concentration at half of the fitted maximal effect. Particulars: Recombinant ZIKV NS2B-NS3 protease, Rhodamine110 substrate fluorescence; series mostly up to 107 µM. In short, it runs like this: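 Percent inhibition derives from the 15-min fluorescence change (ex 480, em 540 nm), normalized to no-enzyme and no-inhibitor wells. Reactions contained 25 nM NS2B-NS3 complex and 1.5 microM substrate in 10 mM Tris-HCl pH 8.0.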

In experiment [5] the test system is Zika virus NS2B-NS3 protease (linked construct). The experiment is described as follows: Primary screen NINDS Rhodamine qHTS for Zika virus inhibitors (AID 1347160). Further: nearly all actives have a fitted effect of over 55% in size. Further: potency means the concentration at half of the fitted maximal effect. Particulars: purified NS2B-NS3 protease, Rhodamine110 substrate fluorescence; series mostly up to 57.1 µM. In short, it runs like this: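 In 10 mM Tris-HCl pH 8.0 containing 0.01% Tween 20, linked NS2B-NS3 protease (25 nM final) is exposed to test compounds for 15 min. Cleavage of 1.5 microM Rhodamine110 substrate is tracked by fluorescence over 15 min.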

The target in experiment [6] is Calcium and integrin-binding protein 1 (Homo sapiens) (UniProt Q99828). In words: Primary qHTS for Identification of Calcium Integrin Binding Protein 1 (CIB1) Competitor (AID 1508620).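 Further: GST tagged CIB1 binding a fluorescein labelled alphaIIb integrin peptide tracer; top concentration of the series differs between compounds; on the % scale 0 is the no-effect control and ±100 the full control effect.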 The conditions noted are these: CIB1-GST / FITC-alphaIIb peptide fluorescence polarization; series mostly up to 114 µM. In short, it runs like this:
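Fluorescence polarization competition: CIB1-GST (1 uM final) preincubated with compound 15 min at room temperature, then FITC-labeled alphaIIb peptide (100 nM final) added for another 15 min. Polarization read at Ex 480/Em 540.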

Experiment [7] is described as follows: Primary qHTS for inhibitors of nuclear receptor binding SET domain protein 2 (NSD2) in an isogenic RCH-ACV NSD2 p.E1099K mutant (9B) (AID 1645876). Further: potency means the concentration at half of the fitted maximal effect; nearly all actives have a fitted effect of over 70% in size. Particulars: RCH-ACV NSD2 E1099K (9B) viability, CellTiter-Glo, 72 h; series mostly up to 44.9 µM.
The nature of experiment [8]: Primary qHTS for inhibitors of nuclear receptor binding SET domain protein 2 (NSD2) in an RCH-ACV wild type WT cells (2C) (AID 1645877). Further: potency means the concentration at half of the fitted maximal effect; nearly all actives have a fitted effect of over 70% in size. The conditions noted are these: RCH-ACV (leukaemia line) NSD2 WT (2C) viability, CellTiter-Glo, 72 h; series mostly up to 44.9 µM.
Experiment [9] has as its target Glutathione peroxidase 1 (Homo sapiens) (UniProt P07203). In words: Primary qHTS Assay for Inhibitors of Recombinant Selenoprotein Glutathione Peroxidase 1 (GPX1) (AID 1845191). Further: nearly all actives have a fitted effect of over 65% in size. The conditions noted are these: recombinant GPX1, GR-coupled NADPH fluorescence, 15 min; series mostly up to 48.8 µM. The procedure, abridged: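 Recombinant GPX1 (10 nM final) was preincubated with compound for 30 min at room temperature, then reacted with 1 mM GSH, 0.5 mM CHP, 0.5 mM NADPH and 100 nM glutathione reductase; NADPH fluorescence (340/450 nm) was read at 0 and 15 min.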

For experiment [10], the target named is Phospholipid hydroperoxide glutathione peroxidase GPX4 (Homo sapiens) (UniProt P36969). In words: Primary qHTS Assay for Inhibitors of Recombinant Selenoprotein Glutathione Peroxidase 4 (GPX4) (AID 1845192). Further: on the % scale 0 is the no-effect control and ±100 the full control effect; nearly all actives have a fitted effect of over 65% in size. Particulars: recombinant GPX4, GR-coupled NADPH fluorescence, 15 min; series mostly up to 50 µM. In short, it runs like this:
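GR-coupled readout: 100 nM GR, 1 mM GSH, 0.5 mM NADPH; NADPH fluorescence (ex 340/em 450 nm) read at t=0 and after 15 min RT. GPX4 200 nM, preincubated 30 min with compound; substrate 0.5 mM CHP.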

Experiment [11] addresses Luciferin 4-monooxygenase (Photinus pyralis) (UniProt P08659). The experiment is described as follows: Primary firefly luciferase (FLuc) qHTS assay for identification of artifact compounds. (AID 1845220). Further: nearly all actives have a fitted effect of over 60% in size. Particulars: purified firefly luciferase, luminescence, 5 min; series mostly up to 54.1 µM. In short, it runs like this:
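In this counter-screen for luciferase artifacts, test compounds met substrate (10 uM each luciferin and ATP) before 10 nM enzyme started the reaction. Light output was measured 5 min later.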

Experiment [12] deals with Nanoluciferase (engineered Oplophorus gracilirostris luciferase). The experiment is described as follows: Primary Nanoluciferase (NLuc) qHTS assay for identification of artifact compounds. (AID 1845222).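 Further: NLuc secreted into diluted conditioned medium of S16 cells; 0% = DMSO and -100% = no enzyme.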 The conditions noted are these: NLuc-conditioned medium, Nano-Glo luminescence, 5 min; series mostly up to 54.1 µM. The procedure, abridged:
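Using secreted nanoluciferase in S16 culture medium (0.22 um filtered, 1:55 dilution), compounds were preincubated 15 min at RT. Signal was generated with Nano-Glo reagent (1:100) over 5 min.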

Experiment [13] is described as follows: Primary redox qHTS assay for identification of artifact compounds. (AID 1845223).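 Further: 0% = DMSO and 100% = reference compound.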 The conditions noted are these: Amplex Red/HRP redox cycling with DTT, fluorescence; series mostly up to 53.8 µM. The procedure, abridged: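 Amplex Red (25 uM) and HRP (250 mU/mL) in HBSS, with compounds for 15 min, then 250 uM DTT for 30 min, room temperature, dark. Fluorescence 525/598 nm read; normalized to DMSO and 10 uM DA3003; Hill fit.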

A further experiment relates to HeLa. The experiment is described as follows: Primary qHTS to identify gynecologic anti-cancer compounds using libraries of approved drugs and bioactive compounds (AID 1345084). Further: on the % scale 0 is the no-effect control and ±100 the full control effect; nearly all actives have a fitted effect of over 55% in size. The conditions noted are these: Gynecologic cancer cell panel viability, ATPlite luminescence, 48 h; series mostly up to 57.5 µM. The procedure, abridged:
(§1)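 In this quantitative HTS, cell killing is estimated from loss of ATP-dependent luciferase light. Cells see five compound concentrations over a 48 h exposure.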

For another experiment, the system named is Hek293T. The experiment is described as above. Particulars: Gynecologic cancer cell panel viability, ATPlite luminescence, 48 h, control line for the selectivity index; series mostly up to 57.5 µM. In short, it runs like this:
as §1
(Cellular ATP, detected with luciferase, serves as a proxy for viable cell number.)

The subject of a further experiment is JEG-3. Described as above. Particulars: Gynecologic cancer cell panel viability, ATPlite luminescence, 48 h; series mostly up to 57.5 µM. In short, it runs like this: as §1
The test system of another experiment is OV90. Described as above. The conditions noted are these: Gynecologic cancer cell panel viability, ATPlite luminescence, 48 h; series mostly up to 57.5 µM. In short, it runs like this:
as §1

The test system of another experiment is Tov112D. The description is as above. Particulars: Gynecologic cancer cell panel viability, ATPlite luminescence, 48 h; series mostly up to 57.5 µM. The procedure, abridged:
as §1

Where [14] appears, read: at 46.1 µM (top of the series), tumour line C.

Unmarked numbers belong to inactive results. Results filed as inconclusive are left out. Calls of active or inactive are those of the source. The call rests on the fitted dose curve; in most records, active means well fitted curve in the direction sought with a large enough effect; inconclusive means small, poorly fitted or top-dose-only effect, or another doubt; inactive means no such curve, though single readings can be large; an effect the other way counts as inactive or inconclusive.

Sequence of Phospholipid hydroperoxide glutathione peroxidase GPX4 (Homo sapiens) (P36969 whole entry, looked up): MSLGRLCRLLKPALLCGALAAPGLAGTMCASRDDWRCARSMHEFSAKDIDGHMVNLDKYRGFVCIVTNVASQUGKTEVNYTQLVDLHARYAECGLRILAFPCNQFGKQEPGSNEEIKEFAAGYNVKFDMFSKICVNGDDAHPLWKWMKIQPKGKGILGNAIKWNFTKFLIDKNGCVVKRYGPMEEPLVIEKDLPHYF
Sequence of Glutathione peroxidase 1 (Homo sapiens) (P07203 whole entry, looked up): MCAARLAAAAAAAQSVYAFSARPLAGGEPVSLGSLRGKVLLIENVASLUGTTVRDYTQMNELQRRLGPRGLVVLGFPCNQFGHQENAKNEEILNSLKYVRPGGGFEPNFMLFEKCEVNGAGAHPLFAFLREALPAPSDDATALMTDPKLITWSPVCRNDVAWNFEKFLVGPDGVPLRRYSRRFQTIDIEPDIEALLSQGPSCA
Sequence of Calcium and integrin-binding protein 1 (Homo sapiens) (Q99828 whole entry, looked up): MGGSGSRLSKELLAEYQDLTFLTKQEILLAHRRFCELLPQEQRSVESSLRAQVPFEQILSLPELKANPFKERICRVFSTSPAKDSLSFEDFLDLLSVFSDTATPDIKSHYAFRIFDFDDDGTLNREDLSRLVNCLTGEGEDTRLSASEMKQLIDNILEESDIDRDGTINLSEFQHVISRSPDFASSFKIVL

For the compound `CC[C@H](C)[C@H]1O[C@]2(CC[C@@H]1C)C[C@@H]1C[C@@H](C/C=C(\C)[C@@H](O[C@H]3C[C@H](OC)[C@@H](O[C@H]4C[C@H](OC)[C@@H](O)[C@H](C)O4)[C@H](C)O3)[C@@H](C)/C=C/C=C3\CO[C@@H]4[C@H](O)C(C)=C[C@@H](C(=O)O1)[C@]34O)O2`, the activity, negative = cell killing in [1] (setting [14]) is -34.4%. For the same compound, the Potency was 1.12 µM (active) in experiment [1] (tumour line A), 3.98 µM (active) in [1] (tumour line B) and 2.82 µM (active) in experiment [1] (tumour line D).
In the case of `CCC(=O)Nc1cccc(Oc2nc(Nc3ccc(N4CCN(C)CC4)cc3OC)ncc2Cl)c1`, in experiment [2], the Potency result was “inactive”.
On the same count and under the same terms, then `COc1cc2nc(-c3cc(F)ccc3O)nc(N[C@@H]3CNC[C@H]3C(C)(C)O)c2cc1OC`, with 3.7 µM (active).
Take `CCNC(=O)[C@@H]1CCCN1C(=O)[C@H](CCCN=C(N)N)NC(=O)[C@H](CC(C)C)NC(=O)[C@@H](CC(C)C)NC(=O)[C@H](Cc1ccc(O)cc1)NC(=O)[C@H](CO)NC(=O)[C@H](Cc1c[nH]c2ccccc12)NC(=O)[C@H](Cc1cnc[nH]1)NC(=O)[C@@H]1CCC(=O)N1`: the activity, negative = cell killing in experiment [1] (at 45.9 µM (top of the series), tumour line B) was -5.52%; in experiment [1] (at 45.9 µM (top of the series), tumour line D) it was 4.71%; in [1] (at 46 µM (top of the series), tumour line A), -26.4%; in experiment [1] (setting [14]) it was 1.53%.
In the case of `C=C1C(=O)O[C@@H]2C[C@@]3(C)CCC[C@H](C)C3=C[C@H]12`, the Potency was 14.6 µM (active) in experiment [3], 14.5 µM (active) in experiment [7] and 12.9 µM (active) in experiment [8]. Also, the Potency entry in experiment [4], in experiment [5], in experiment [9], in [10], in experiment [11] and in experiment [12] was “inactive” each time. The Potency entry (in [13]; in the experiment on HeLa; with Hek293T; with JEG-3; in the experiment with OV90; in the experiment on Tov112D) was “inactive” in each case. Moreover, the outcome in experiment [6] was inactive.
For the compound `CCCc1c(C(C)C)nc(C(C)C)c([C@@H](C)O)c1-c1ccc(F)cc1O`, the Potency in experiment [4] was 14.1 µM (active); in experiment [5] it was 14.1 µM (active); in [8], 14.5 µM (active). Besides, in experiment [6], the result was inactive. For the same compound, the Potency result (in [9]; in experiment [10]; in experiment [11]; in [12]; in [13]; with Hek293T) was “inactive” throughout. In addition, the Potency entry with OV90 is “inactive”.
On to `Clc1ccccc1CNCC1CCC(CNCc2ccccc2Cl)CC1` (configuration not stated), for which the Potency result in [4], in [5], in experiment [9], in experiment [10], in experiment [11] and in experiment [12] was “inactive” each time. Moreover, the Potency result (in [13]; with HeLa; in the experiment with Hek293T; in the experiment with OV90) was “inactive” each time. In addition, the outcome in [6] was inactive. The values for the Potency in experiment [7] and in [8] were 18.3 µM (active) and 20.5 µM (active), respectively.
As to `O=C(O)c1ccc(O)c2ncc(N3CCCN(CCc4cccc5ccccc45)CC3)cc12`, the Potency in experiment [5] is 6.31 µM (active); in [7] it was 4.09 µM (active); in [8], 4.09 µM (active). The outcome in experiment [6] was inactive. Besides, the Potency result (in [9]; in experiment [11]; in [12]; in the experiment on HeLa) was “inactive” each time.
On to `O=C(C1=CCN2c3c(cccc31)OC[C@H]2CN1CCOCC1)c1cccc2ccccc12`, for which the Potency entry (in [5]; in experiment [9]; in experiment [10]; in experiment [11]; in experiment [12]; with Hek293T) was “inactive” in each case. Further, in the experiment with JEG-3, the Potency entry was “inactive”. Further, in experiment [6], the result was inactive.
In the case of `CC[C@@H](C)[C@H]1C(=O)O[C@H](C(C)C)C(=O)N(C)[C@@H](C(C)C)C(=O)O[C@H](C(C)C)C(=O)N(C)[C@@H](C(C)C)C(=O)O[C@H](CC(C)C)C(=O)N1C`, the Potency result in [4], in experiment [5], in experiment [9], in experiment [10], in experiment [11] and in experiment [12] was “inactive” throughout. The Potency result (in experiment [13]; in the experiment on JEG-3) was “inactive” in each case. In addition, the result in experiment [6] was inactive. In addition, the Potency was 5.41 µM (active) in [7] and 2.16 µM (active) in [8].

The values are drawn from PubChem BioAssay (NCATS).
